ERK EGF inh: inhibitors of EGF-stimulated ERK signaling pathway | HEK293-V1b, EGF-stimulated phospho-ERK AlphaScreen | Potency, µM (top dose mostly 11.5 µM), for the others: at the top dose activity change, negative = inhibition, usual class: inhibitors | actives 0.41% (n = 130,000);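 also: plate controls were stimulated vehicle wells for no effect and unstimulated vehicle basal for full effect; nearly all actives have a fitted effect of over 55% in size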
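After overnight plating in 1% FBS, HEK293-V1b cells received test compound for half an hour, then a 5 min pulse of EGF (25 nM); ERK phosphorylation in lysates was read by bead-based AlphaScreen.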
HTT ATP protect: cytoprotection in Huntington HTT-Q103 PC12 cell model. Potency, µM (series often up to 56.4 µM), for the others: cytoprotection (ATP increase), actives largely listed as activators. AID 1471. PC12 HTT-Q103 induced, cytoprotection, ATP luminescence, 40 h. actives 0.14% (n = 230,000); also: % of control where 0% means no effect; nearly all actives have a fitted effect of over 45% in size
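Stable PC12 Q103-GFP cells in serum-supplemented, phenol red-free DMEM; induction by tebufenozide at 100 nM final; compound dose series; cell viability quantified luminescently from ATP.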
HttQ103 aggreg: inhibitors of mutant huntingtin aggregate formation in PC12 cells; PC12 HttQ103-GFP aggregates, Acumen cytometry, 40 h; AID 1688; actives 1.1% (n = 220,000); Potency, µM (titrated, usually from 46.1 µM), for the others: top-dose activity change, negative = inhibition, actives largely listed as inhibitors; also: % is scaled to controls: 0 for no effect and ±100 for the full control effect; nearly all actives have a fitted effect of over 60% in size
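Quantitative HTS on tebufenozide-induced (100 nM) PC12 cells stably expressing polyQ103 Huntingtin exon 1–GFP. Reduction of bright GFP aggregates, detected by laser scanning cytometry after lysis, identified actives across the titration.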
Active calls of the source: *; ! = not confirmed by another sample; [ ] = remark or other dose. The list is not random: actives were taken first. Their share in the collection is about 1.4%. Calls follow the shape of the dose curve; as a rule, active = well fitted curve in the direction sought with a large enough effect; inconclusive = small, poorly fitted or top-dose-only effect, or another doubt; inactive = no such curve, though single readings can be large; an effect the other way counts as inactive or inconclusive. Potency is read from the fitted curve at half-maximal effect.

How did CCN(CC)S(=O)(=O)c1cccc(C(=O)N/N=C/c2ccc(O)c(O)c2O)c1 do in these assays?
ERK EGF inh: 12%; HTT ATP protect: 18%[0.074 µM]; HttQ103 aggreg: -16%

What do the screens show for `CNC(=O)Nc1cccc(C(F)(F)F)c1`?
ERK EGF inh: 0%; HTT ATP protect: 3%[10 µM]; HttQ103 aggreg: -18%

Results for COc1cc(OC)c2cc(-c3ccncc3)cnc2c1 ?
ERK EGF inh: 8%; HTT ATP protect: -13%

Results for Cc1csc2c(N3CCN(C(=O)c4ccc(C(C)(C)C)cc4)CC3)ncnc12 ?
ERK EGF inh: 28µM*; HTT ATP protect: 18%[10 µM]; HttQ103 aggreg: 27%[9.22 µM]

Results for COc1cccc(-c2nnc3sc(-c4ccccc4)nn23)c1 ?
HTT ATP protect: -20%; HttQ103 aggreg: -22%

What do the screens show for `C[N+](C)(C)CCCCCC[N+](C)(C)C`?
ERK EGF inh: 12%; HTT ATP protect: inconclusive; HttQ103 aggreg: -10%

What do the screens show for `COc1ccc(NC(=O)Nc2nnc(-c3ccncc3)s2)cc1`?
ERK EGF inh: inconclusive; HTT ATP protect: -23%; HttQ103 aggreg: 20µM*

What do the screens show for `COc1ccc(CCC(C)Nc2ccc(F)c(F)c2)cc1` (configuration not stated)?
ERK EGF inh: 6%; HTT ATP protect: 3%[10 µM]; HttQ103 aggreg: 11µM*

What do the screens show for `Cc1ccc(CNC(=O)c2cc3c(C)nc4ccccc4c3o2)cc1`?
HTT ATP protect: 36%[10 µM]; HttQ103 aggreg: 11µM*

How did COc1ccc2c(c1)C(=O)[C@H](OC(=O)N[C@H](C)C1CCCCC1)[C@@H](c1ccc(OC)c(Br)c1)O2 do in these assays?
ERK EGF inh: 2%; HTT ATP protect: -82%

What do the screens show for `O=C(N/N=C/c1cc([N+](=O)[O-])ccc1O)C1C2CCCCC21` (configuration not stated)?
ERK EGF inh: -10%; HTT ATP protect: 1%[10 µM]; HttQ103 aggreg: -3%[9.22 µM]

Results for CCN(CC)C(=O)/C(C#N)=C/c1cc(O)c(O)c([N+](=O)[O-])c1 ?
HTT ATP protect: inconclusive; HttQ103 aggreg: -7%

Results for O=C(Nc1ccc(N2CCN(c3ccc(C(F)(F)F)cn3)CC2)nc1)c1cccs1 ?
ERK EGF inh: -4%[57.5 µM]; HTT ATP protect: 5%[10 µM]; HttQ103 aggreg: -2%[9.22 µM]

What do the screens show for `Cc1nc(NC(C)c2ccccc2)c2oc3ccccc3c2n1` (configuration not stated)?
HTT ATP protect: -29%; HttQ103 aggreg: 13µM*

What do the screens show for `O=C(c1coc2ccc(O)cc12)C1CC1`?
HTT ATP protect: 8%; HttQ103 aggreg: 0%

How did CC(=O)N1CCN(CC(=O)Nc2cccc(S(=O)(=O)N3CCCCCC3)c2)CC1 do in these assays?
ERK EGF inh: 5%; HTT ATP protect: -15%; HttQ103 aggreg: -1%

How did C/C(C[n+]1ccccc1)=N\N=C(N)N do in these assays?
HTT ATP protect: 3%[10 µM]

Results for CN(C)Cc1c(O)ccc2oc(Cc3ccccc3)cc12 ?
HTT ATP protect: -37%[10 µM]; HttQ103 aggreg: 4.5µM*

How did Cc1ccc(S(=O)(=O)Nc2cccc3cccnc23)cc1 do in these assays?
HTT ATP protect: -42%; HttQ103 aggreg: 13µM*

What do the screens show for `N=C1c2ccccc2CN1c1ccc(N2CCOCC2)c(S(=O)(=O)Nc2ccc(Cl)cc2)c1`?
ERK EGF inh: -8%[57.5 µM]; HTT ATP protect: -9%[10 µM]; HttQ103 aggreg: -4%[9.22 µM]

What do the screens show for `CC(=O)c1ccc(N2CCN(C(=O)Nc3ccc(F)cc3F)CC2)cc1`?
ERK EGF inh: 4%; HTT ATP protect: -7%; HttQ103 aggreg: -2%

Results for CC(C)=CCC/C(C)=C/CC/C(C)=C/CSCC(=O)O ?
ERK EGF inh: 15%; HTT ATP protect: -24%

Results for COc1ccc(-c2cn[nH]c2-c2ccc(OCc3ccc([N+](=O)[O-])cc3)cc2O)cc1OC ?
ERK EGF inh: inconclusive; HTT ATP protect: 10%[10 µM]; HttQ103 aggreg: 39%[9.22 µM]

What do the screens show for `CNCCOc1ccccc1C(C)(C)C`?
HTT ATP protect: 10%[10 µM]; HttQ103 aggreg: 4%

How did CN1C[C@@H]2C[C@H]1CN2c1cc2c(cc1F)c(=O)c(C(=O)O)cn2C1CC1 do in these assays?
HTT ATP protect: 51%; HttQ103 aggreg: 2%

What do the screens show for `CN(C)CCOc1nc(-c2ccccc2)nc2c1oc1ccccc12`?
HTT ATP protect: -44%; HttQ103 aggreg: 22µM*

What do the screens show for `COc1ccc(NC(=O)N(Cc2cc3cc(C)ccc3[nH]c2=O)CC2CCCO2)cc1` (configuration not stated)?
ERK EGF inh: -27%[57.5 µM]; HTT ATP protect: 5%[10 µM]; HttQ103 aggreg: 5%[9.22 µM]

How did CCN1/C(=C/C(C)=C/c2sc3ccccc3[n+]2CC)Sc2ccccc21 do in these assays?
ERK EGF inh: 18µM*; HTT ATP protect: -186%; HttQ103 aggreg: 1.1µM*

How did COC(=O)c1ccc(COc2ccc3c(c2)CCC3)o1 do in these assays?
ERK EGF inh: 5%[57.5 µM]; HTT ATP protect: -2%[10 µM]; HttQ103 aggreg: -3%[9.22 µM]

What do the screens show for `C[C@@]12CC(=O)[C@@H]3[C@@H](CCC4=CC(=O)CC[C@]43C)[C@@H]1CC=C2CC(=O)O`?
HTT ATP protect: -5%[10 µM]

What do the screens show for `CC(=O)N/C(=C\c1ccccc1)C(=O)NCc1ccc2c(c1)OCO2`?
ERK EGF inh: -2%; HTT ATP protect: -15%; HttQ103 aggreg: -26%

What do the screens show for `C=C1C(=O)[C@@]23[C@H](O)C[C@@H]4C(C)(C)CC[C@H](O)[C@@]4(C)[C@@H]2CC[C@@H]1[C@H]3O`?
ERK EGF inh: -19%; HttQ103 aggreg: 2.8µM*

Results for Cc1cccc(NC(=O)C2CC(O)CN2C(=O)OCc2ccccc2)c1 (configuration not stated) ?
HTT ATP protect: 7%; HttQ103 aggreg: 17%

How did CSc1nc(N)c2ncn([C@@H]3O[C@H](COP(=O)(O)OP(=O)(O)OP(=O)(O)O)[C@H](O)[C@H]3O)c2n1 do in these assays?
ERK EGF inh: -1%

What do the screens show for `Cc1ccc(C(=O)c2cncc(Br)c2)cc1`?
HTT ATP protect: 13%; HttQ103 aggreg: 14µM*

What do the screens show for `O=C(NNc1ccccc1[N+](=O)[O-])Nc1ccc(Cl)c(Cl)c1`?
ERK EGF inh: 3%; HttQ103 aggreg: 11µM*

How did Cc1ccc(Sc2ccc(/C=C3/C(=O)NN(c4ccccc4)C3=O)o2)cc1 do in these assays?
ERK EGF inh: inconclusive; HTT ATP protect: -16%[10 µM]; HttQ103 aggreg: -14%[9.22 µM]

How did CCN(CC)Cc1ccc(Nc2ccnc3cc(Cl)ccc23)cc1O do in these assays?
ERK EGF inh: 4%; HTT ATP protect: 14µM*

What do the screens show for `CC(CN1c2ccccc2Sc2ccccc21)N(C)C` (configuration not stated)?
ERK EGF inh: 1%[57.5 µM]; HTT ATP protect: -187%; HttQ103 aggreg: 28µM*!

Results for CCC1=C2CC[C@H]3C(=O)NC(=O)[C@H]3[C@H]2[C@@]2(C)C(=NCC(=O)OC)OC(=O)N2C1=O ?
ERK EGF inh: 0%; HTT ATP protect: -26%

Results for CCN(CC)C(=O)c1oc2ccc(S(=O)(=O)N3CCCCCC3)cc2c1C ?
HTT ATP protect: 3%; HttQ103 aggreg: 10µM*

Screening results as filed in PubChem BioAssay.
